Compounds with a hit are over-represented: about 21% of the library has one in this group of screens.
Shiga inhibitor: Shiga toxin inhibition; Vero cells, Shiga toxin protein synthesis inhibition reporter; inhibition, % at 38.7 µM; 290,000 compounds, 9.2% hits; AID 2315; in the data active = inhibition mostly above about 28%, no sharp cut-off; inactive = mostly below about 43%; also: 0% is about no effect
Pf growth 96h: P. falciparum growth inhibition at 96 hours; Potency, µM (highest dose often 28.7 µM), for inactives: at the highest dose activity change, negative = inhibition, hits mostly inhibitors; P. falciparum luciferase reporter growth, 96 h; 320,000 compounds, 6.9% hits; also: potency is read from the fitted curve at half-maximal effect; % is scaled to controls: 0 for no effect and ±100 for the full control effect
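Luminescence readout: decreased luciferase signal marks inhibited growth of reporter-expressing P. falciparum in infected red cells (2% hematocrit, 0.05% parasitemia final), exposed to compound two generations (96 h, 37 C, 5% CO2).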
Pf growth 48h: inhibits P. falciparum growth in the first generation, 48 h | P. falciparum luciferase growth in erythrocytes, 48 h | Potency, µM (top dose mostly 28.7 µM), inactives show at the top dose activity change, negative = inhibition, usual class: inhibitors | 310,000 compounds, 5.9% hits | AID 504832; also: potency is read from the fitted curve at half-maximal effect; % is scaled to controls: 0 for no effect and ±100 for the full control effect
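Cell-based growth assay: transgenic P. falciparum expressing firefly luciferase, cultured in red cells within RPMI 1640 containing 0.5% w/v Albumax, 24 mM bicarbonate and gentamycin. A drop in luciferase activity indicates inhibition.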
HCV inh: HCV inhibition; Potency, µM (top dose mostly 41.8 µM), inactives show top-dose activity change, negative = inhibition, most hits filed as inhibitors; Huh7.5.1 HCVcc-Cre infection, luciferase reporter, 44 h; 340,000 compounds, 3.4% hits; also: potency is read from the fitted curve at half-maximal effect; % is scaled to controls: 0 for no effect and ±100 for the full control effect
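Infectious HCVcc-Cre (~0.5 moi) was added to cells just after compound, with cells seeded 4 h earlier at 1,000 per well. Luciferase activity after 44 h culture reported infection; substrate was incubated 15 min at room temperature before reading.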
Cycloheximide cs: counter-screen hit for Shiga toxin inhibitors, cycloheximide. cell reporter, cycloheximide protein synthesis inhibition counterscreen. max response, %. 300,000 compounds, 12% hits. AID 2314; in the data active = max response mostly above about 13%, no sharp cut-off; inactive = mostly below about 14%; also: read at 38.3 µM for the half of the compounds with a filed dose; 0% is about no effect
HCMV inh: blocks human cytomegalovirus replication; 410,000 compounds, 4.5% hits; AID 1259415; activity change, negative = inhibition, % at 57.5 µM; HFF cells, HCMV-luciferase reporter, 72 h; stronger effect = lower value; in the data active = activity change below about -60%; inconclusive = no clear call, values can overlap the other calls; inactive = above about -39%; also: % is scaled to controls: 0 for no effect and ±100 for the full control effect
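Human foreskin fibroblasts infected with luciferase-reporter HCMV at MOI 1 PFU/cell, compounds at two doses. Luciferase measured 72 h post infection; normalized to buffer-only basal and Salinomycin (10uM) controls.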
Numbers without * were called inactive; i = inactive; ? = inconclusive; nt = no result shown; [ ] = remark or other dose. Unless noted, calls follow the shape of the dose curve; as a rule, active = well fitted inhibition curve with a large enough effect; inconclusive = small, poorly fitted or top-dose-only effect, or another doubt; inactive = no such curve, though single readings can be large or run the other way.

SMILES	Shiga inhibitor	Pf growth 96h	Pf growth 48h	HCV inh	Cycloheximide cs	HCMV inh
Cc1c(-c2nc(-c3ccncc3)no2)cccc1[N+](=O)[O-]	25	25%	30%	-11%	1	79
OC(CN1CCN(c2ccccc2)CC1)c1ccc2c(c1)CCN2 (stereo not given)	-13	9.3µM*	39%	1%	6	26
Cc1ccc(CN2CCSc3ccc(C(=O)NCC(C)c4ccccc4)cc32)cc1 (stereo not given)	nt	nt	nt	nt	nt	16
Cc1nc2cc(NC(=O)C3COc4ccccc4O3)ccc2s1 (stereo not given)	54*	38%	114%	11%	61*	32
CC(=O)c1ccc(Nc2cc(C)nc3ccccc23)cc1	37	?	?	?	18*	?
Cc1cnccc1NC(=O)c1cccs1	-5	43%	3%	-26%	-2	-62*
Cc1cc(Cl)ccc1NC(=O)c1ccc2c(c1)OCO2	77*	62%	86%	-15%	26*	11
CCN(CC)c1ccc(/C=N/N2CCOCC2)cc1	52*	?	111%	?	53*	35
Cc1cc(C(=O)OCC(=O)Nc2cc(S(=O)(=O)N(C)C)ccc2Cl)c2ccccc2n1	86*	15%	12%	12%	22	28
FC(F)(F)c1cccc(N2CCN(C(=S)NC3CCCC3)CC2)c1	22	13µM*	?	32µM*	1	-29
Cc1ccc(Oc2cnc3ccccc3n2)cc1	103*	122%	72%	17%	58*	?
O=c1nccc(N/N=C/c2cccc(O)c2)[nH]1	2	44%	70%	16%	26*	14
Cc1nn(Cc2ccc([N+](=O)[O-])cc2)c(=O)n1-c1cccc(Cl)c1	-13	32%	-18%	13%	-1	-15
CSc1ccccc1NC(=O)c1cc(-c2cccs2)on1	56*	nt	44%	3%	15	39
CC(C)(C)OC(=O)NCc1ccc(NC(=O)c2nc[nH]c2C(=O)NCCNC(=O)c2[nH]cnc2C(=O)Nc2ccc(CNC(=O)OC(C)(C)C)cc2)cc1	nt	nt	nt	-1%	nt	nt
CC(C)(C)C(=O)Cn1ncc(NC2CC2)c(Br)c1=O	14	18%	22%	-4%	13*	17
Cc1ccc(C)c(NC(=O)CCCN2C(=O)COc3ccc(C)cc32)c1	nt	nt	nt	nt	nt	-6
COc1ccc(NC(=O)N(C)C[C@H]2Oc3ccc(NC(=O)Nc4c(C)noc4C)cc3C(=O)N([C@H](C)CO)C[C@@H]2C)cc1	nt	nt	nt	2%	nt	16
CCc1ccc(C(=O)c2cn(CC(=O)Nc3cc(OC)ccc3OC)c3ccc(Cl)cc3c2=O)cc1	nt	nt	nt	nt	nt	-18
Cc1c(C(=O)NC2CCC(C)CC2)oc2ccccc12 (stereo not given)	61*	112%	97%	-23%	46*	-17
COc1ccc(/C=N/NC(=S)Nc2cccc(C(=O)O)c2)cc1	156*	-11%	319%	-1%	41*	22
Cc1ccc(S(=O)(=O)CCC(=O)NCCC2=CCCCC2)cc1	nt	5%	10%	-21%	nt	35
CC(=O)c1c(-c2ccc(Cl)cc2)c2ccccc2[nH]c1=O	-11	147%	7%	-17%	12	?
O=C(N/N=C/C=C/c1ccccc1)c1cnccn1	30	9%	nt	19%	13*	36
COc1ccc(NC(=O)c2cccc(N3C(=O)C4C5C=CC(C5)C4C3=O)c2)cc1Cl (stereo not given)	14	7%	?	10µM*	-1	13
SMILES	Shiga inhibitor	Pf growth 96h	Pf growth 48h	HCV inh	Cycloheximide cs	HCMV inh
Cc1csc(NC(=O)C2COc3ccccc3O2)n1 (stereo not given)	22	nt	50%	-19%	13*	25
O=C(c1[nH]c(C(F)(F)F)nc1-c1ccccc1)N1CCN(C/C=C/c2ccccc2)CC1	nt	nt	nt	nt	nt	-17
CCOC(=O)c1cccn1C1C(=O)N(Cc2ccc(C(C)C)cc2)c2c(F)cccc21 (stereo not given)	nt	nt	nt	nt	nt	-35
Cc1ccc(CNC(=O)c2cc3c(=O)n(Cc4cccnc4)ccc3nc2C)cc1	nt	nt	nt	nt	nt	-15
OC[C@H]1O[C@@H](c2nc(-c3ccc(Br)cc3)no2)C[C@@H]1O	nt	nt	nt	nt	nt	114
CCOc1ccc(NC(=O)NCCCCc2ccccc2)cc1	13	4%	4%	-12%	0	-14

Assay outcomes as filed in PubChem.
